# Most compounds without a hit are left out; they make up all but 1.5% or so of the library.
# IDE inh = inhibitors of human insulin-degrading enzyme in cells; hit rate 0.41% among 320,000; inhibition, % at 5.59 µM; P14735; HEK cells, FAbetaB cleavage, fluorescence polarization; AID 434962;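 active = percent inhibition above the average of all tested compounds plus 3 SD, set per screening campaign, cut at about 16% in these data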;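 also: IDE supplied by intact live HEK cells; FP after avidin binding of uncleaved biotin substrate so inhibition keeps polarization high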
# RTF Ca sens act = cardiac RTF calcium sensitization | hit rate 0.24% among 340,000 | IANBD-labeled TnC RTF fluorescence at EC20 calcium; 0% EC20 calcium, 100% full calcium | activation, % at 7.2 µM | AID 493008;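 active = activation above the mean over all tested compounds plus 3 SD, cut at about 30% in these data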;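 also: rise in fluorescence read as greater calcium sensitivity of cardiac thin filaments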
# Cardiac RTF inh = cardiac RTF calcium desensitization; P19429+P45379; IANBD-labeled cardiac RTF, Ca2+ fluorescence; inhibition, % at 7.15 µM; hit rate 0.12% among 340,000; AID 493244;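 active = inhibition above the mean inhibition of all tested compounds plus 3 SD, cut at about 17% in these data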;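 also: assay run at fixed EC70 calcium of 1.6 mM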
# IDE act = activators of human insulin-degrading enzyme in cells; hit rate 0.073% among 340,000; HEK cells, FAbeta-B cleavage, fluorescence polarization; 0% vehicle, 100% cell-free pure enzyme wells; activation, % at 5.96 µM; P14735;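 active = activation above the mean of all tested compounds plus 3 SD, set per screening campaign, cut at about 17% in these data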
# CRFBP-R2 block = blocks CRF-induced signaling of the CRF-BP/CRF-R2 complex; HEK293 CRF-R2/CRF-BP, CRF-induced calcium fluorescence; inhibition, % at 11.8 µM; hit rate 0.59% among 350,000; AID 588475;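 active = inhibition of the ligand-induced calcium signal above about 50% at the single tested concentration, limit read from the data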
# CRFR2-BP ag = agonists of human CRF-binding protein/CRF-R2 receptor complex. activation, % at 13.2 µM. hit rate 0.46% among 350,000. HEK293 CRF-R2/CRF-BP, calcium dye fluorescence (FLIPR); percent of saturating CRF peptide response;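 active = activation of at least 50%, plus an integration ratio under a set limit after plate pattern correction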
# A number is an active result; . = inactive; / = no result shown; + = active, no number.
SMILES,IDE inh,RTF Ca sens act,Cardiac RTF inh,IDE act,CRFBP-R2 block,CRFR2-BP ag
Cc1ccc(NC(=O)O/N=C/c2ccc(F)cc2)cc1,.,37,.,.,.,.
CN(C(=O)COC(=O)c1ccccc1SCC(=O)NC1CCCCCCC1)C1CCS(=O)(=O)C1 (stereo unspecified),.,.,.,.,.,.
O=C(Nc1nnc(-c2ccc(F)cc2)o1)c1cc(Cl)sc1Cl,.,.,.,.,.,91.0
O=C(NC1CCCCC1)C(c1ccccc1)N(Cc1cccnc1)C(=O)c1csnn1 (stereo unspecified),.,.,.,.,.,.
COc1ccc(C2=NN(c3ccc(C=O)cc3)C(c3ccccc3)C2)cc1 (stereo unspecified),.,/,/,/,.,.
Cc1ccc(C(=O)Nc2nnc(-c3ccncc3)o2)cc1,.,.,.,.,.,.
Cn1c(=O)n(C)c2cc(/C=C(/C#N)C(=O)NCc3ccco3)ccc21,.,.,.,.,.,.
CCOc1ccccc1NC(=O)C1CCCN1S(=O)(=O)c1ccccc1C(F)(F)F (stereo unspecified),.,.,.,.,82,.
CC(=O)c1ccccc1NC(=O)Cn1c(=O)cnc2ccccc21,.,.,.,.,72,.
O=C(NCCCCc1ccccc1)c1ccccc1Cl,.,.,.,.,.,.
C/C(=C\c1ccccc1)CN1CCC(C(=O)N2CCCCC2)CC1,.,.,.,.,95.8,.
COc1ccc(OC)c(/C=C2\Oc3cc(OCC(=O)N4CC(O)C[C@H]4C(=O)O)ccc3C2=O)c1 (stereo partly specified),.,.,.,.,.,.
COCCNC(=O)c1cccc(Nc2nc(-c3ccccc3)c3cc(Cl)ccc3n2)c1,.,.,.,.,.,.
CCNC(=O)CC1C(=O)N(c2ccc(C)cc2)C(=O)N1CCC(C)C (stereo unspecified),.,.,.,.,.,.
CC(=O)Nc1ccc(S(=O)(=O)NCc2nc(-c3ccccc3Cl)no2)cc1,.,.,.,.,.,.
Cc1c(N=Nc2c(-c3ccc([N+](=O)[O-])cc3)[nH]n(C(N)=S)c2=O)cccc1[N+](=O)[O-],/,.,.,.,66.1,.
Cc1ccc(CNC(=O)CN2CCN(c3ccc(F)cc3)CC2)cc1,.,.,.,.,.,.
Cc1ccc(SCc2ccc(C(=O)Nc3ccccc3Br)cc2)cc1,.,.,.,.,.,74
CC(=O)NC(CC(=O)Nc1ccc2c(c1)OCCO2)c1ccccc1 (stereo unspecified),.,.,.,.,.,.
CSc1ccccc1OCc1cc(C(=O)NCCn2nc(C)cc2C)no1,.,.,.,34,.,.
CCOc1ccc(N(CC(=O)NC2CCC(C)CC2)S(=O)(=O)c2c(C)noc2C)cc1 (stereo unspecified),.,.,.,.,62,.
OCCN1CCN(C(=S)Nc2ccc(Oc3ccccc3)cc2)CC1,.,.,.,.,.,.
CC(C)N1CC(C(=O)Nc2ccc(Br)c(Cl)c2)CC1=O (stereo unspecified),.,.,.,.,60,.
CC(=O)c1c(C)[nH]c(C(=O)CN2C(=O)NC(C)(c3ccc(C)cc3)C2=O)c1C (stereo unspecified),.,.,.,.,.,77
CCC(=O)OCCNc1cc(SCCC(=O)OC)c2nonc2c1[N+](=O)[O-],.,.,.,.,.,.
SMILES,IDE inh,RTF Ca sens act,Cardiac RTF inh,IDE act,CRFBP-R2 block,CRFR2-BP ag
CC1=NOC(=O)/C1=C\c1ccc(-c2ccc(Br)cc2)o1,/,.,.,.,.,69
CCCNC(=O)/C(=C/c1cn(S(=O)(=O)N(C)C)c2ccccc12)NC(=O)c1ccc(OC)cc1,.,.,.,.,.,78.2
CCOc1ccc(NC(=O)[C@H](Cc2ccccc2)NC(=O)C2CCNCC2)cc1,.,.,.,.,.,.
O=C(Nc1cccc(S(=O)(=O)N2CCCCC2)c1)c1ccc(S(=O)(=O)C(F)F)cc1,.,.,.,.,54,.
COc1ccc(CNC(=O)c2sc(=S)n(-c3ccc(OC)cc3)c2N)cc1,.,.,.,.,66,.
O=C(Nc1nnc(-c2ccccc2)o1)c1cc(Cl)sc1Cl,.,.,.,.,.,187.8
CCCN(C(=O)c1ccc([N+](=O)[O-])c(C)c1)c1c(N)n(Cc2ccccc2)c(=O)[nH]c1=O,.,.,.,.,.,.
Cc1ccc(S(=O)(=O)N(CC(=O)Nc2ccccc2C(=O)O)c2ccc(Cl)cc2)cc1,.,.,.,.,50.6,.
COC(=O)c1scc2c(=O)cc(C(F)(F)F)[nH]c12,.,.,.,.,.,63
O=C(Nc1nnc(-c2ccc(Cl)cc2)o1)c1nc2ccccc2s1,.,.,.,.,.,187.1
O=C(N/N=C/c1ccc(O)cc1O)/C(=C/c1ccccc1)CCO,.,.,.,.,.,.
CC(=O)N1CCN(c2ccnc3cc(Cl)ccc23)CC1,.,.,.,.,.,.
CCC(C)c1ccc(OCCn2cc(/C=N/NC(=O)CSc3nnc(C)s3)c3ccccc32)cc1 (stereo unspecified),.,.,.,.,.,.
COc1ccc(CNC(=O)c2cccnc2)cc1,.,.,.,.,.,.
COc1ccc(Cl)cc1NC(=O)C1CC(c2ccccc2O)=NO1 (stereo unspecified),.,.,.,.,.,.
Cc1ccc(S(=O)(=O)N2CCC(c3nc4c(nnn4Cc4ccccc4)c(=O)[nH]3)CC2)cc1,.,/,/,/,63.5,.
O=C(N/N=C/c1ccc[nH]1)c1ccc(Cl)cc1,.,.,.,.,.,.
C=CCn1c(SCc2c(C)noc2C)nnc1C1COc2ccccc2O1 (stereo unspecified),.,.,.,.,.,.
CC1=NS(=O)(=O)NC(C)(C)C1,/,.,.,.,.,.
COc1cccc(C(=O)NCC(=O)OCC(=O)NC2CCCCC2)c1,.,.,.,.,.,.
O=C(c1cccc([N+](=O)[O-])c1)c1ccc2c(c1)OCCOCCOCCO2,.,/,/,/,58,.
COc1ccccc1N1CCN(C(=O)/C=C/c2cccs2)CC1,.,.,.,.,79.6,.
O=C(/C=C/c1ccco1)OCc1nnc(-c2ccc(Cl)cc2)o1,.,.,.,.,87,.
C[C@H](CO)N1C[C@H](C)[C@H](CN(C)Cc2cncnc2)Oc2cc(Br)ccc2S1(=O)=O,/,/,/,/,.,.
O=C1N=C(N2CCN(c3ccccc3)CC2)S/C1=C\c1cn[nH]c1-c1ccccc1,.,.,.,.,.,.
SMILES,IDE inh,RTF Ca sens act,Cardiac RTF inh,IDE act,CRFBP-R2 block,CRFR2-BP ag
O=C1C(Cl)=C(Nc2ccc3cn[nH]c3c2)C(=O)c2ccccc21,.,.,.,.,95,.
CNC(=O)C1CCN(S(=O)(=O)c2c(C)noc2/C=C/c2ccc(OC)cc2)CC1,.,.,.,.,.,54.3
Cc1ccc(S(=O)(=O)NN=Cc2c(O)ccc3ccccc23)cc1,/,/,/,/,56,.
Cc1noc(C)c1COC(=O)c1ccc(S(=O)(=O)N2CCCCC2)cc1,.,.,.,.,.,.
COc1ccc2c(c1)c(C(=O)N/N=C/c1cccc(Br)c1)c(C)n2C,18,.,.,.,.,.
CC(=O)Nc1ccc(NS(=O)(=O)c2cccc3nonc23)cc1,.,.,.,.,.,.

# Screens (PubChem BioAssay)
